# In all, about 13,000 compounds were measured (“IFI”: median about 4, highest 2% from about 17 on). The sample as a whole holds a higher share of the highest values than the screen did.
# Assay: GSK_TCMDC: Inhibition Frequency Index (IFI). The number of non-kinase HTS assays where a compound showed > 50 % inhibition, expressed as a percentage of the number of such assays in which the compound was tested
# Assay type: functional
row,SMILES,IFI [%]
1,N#Cc1cccc(Nc2nccc(NCC(O)c3cccc(C(F)(F)F)c3)n2)c1 (stereo unspecified),10.4
2,CC1(C)N=C(N)N=C(N)N1OCCCCON1C(N)=NC(N)=NC1(C)C,1.44
3,CC(Oc1cc(-n2cnc3ccc(NC(=O)CCN4CCCCC4)cc32)sc1C(N)=O)c1ccccc1Cl (stereo unspecified),9.35
4,Cc1[nH]c(C)c(-c2ccc(OCc3cc(C(F)(F)F)cc(C(F)(F)F)c3)nc2)c(=O)c1Br,5.36
5,CCCCNc1c(C(=O)OCC)c(C)nc2c1[nH]c1ccccc12,2.17
6,Cc1cc(N2CCCC2)nc(Nc2ccc(NC(=O)Cc3ccccc3)cc2)n1,15.4
7,COc1ccc(C(=O)CCC(=O)N(Cc2ccc(-c3ccc(CNCCc4ccccc4)cn3)cc2)C(C)CN(C)C)cc1F (stereo unspecified),6.9
8,COc1ccc2ncc(F)c(CCN3CC[C@@H](CNCc4nc5c(cc4C)SCC(=O)N5)C3)c2n1,5.83
9,O=C(Nc1cccc(C(F)(F)F)c1)Nc1ccc(Cl)c(Cl)c1,16.1
10,Fc1ccc2[nH]cc(CCNCc3ccc(-c4cccc(-c5nc6ccccc6[nH]5)c4)cc3)c2c1,17.8
11,CCCCNc1nc(NCCCC)c2c(C)c(Cc3ccccc3)c(NCCCC)nc2n1,16.1
12,CCOC(=O)c1ccc(NC(=O)N(Cc2ccc(-c3ccc(CN4CCNCC4)cc3)cc2)C2CCN(Cc3ccccc3)CC2)cc1,7.64
13,O=C(Nc1ccccc1)Nc1cccc(-c2cccc(-c3nc4cc(F)ccc4[nH]3)c2)c1,3
14,CC(CN(C)C)C(=O)Nc1ccc(-c2ccc(-c3nc4cc(C(F)(F)F)ccc4[nH]3)cc2)cc1 (stereo unspecified),3.6
15,Cc1cc(NCCC(=O)NCCc2ccccc2)nc(NCCc2ccc(F)cc2)n1,4.55
16,Cc1nc(-c2cccc(Nc3nccc(NCC(O)c4ccccc4C(F)(F)F)n3)c2)cs1 (stereo unspecified),22.8
17,CN1CCC(NCc2ccc(-c3cccc(-c4nc5ccccc5[nH]4)c3)cc2)CC1,4.76
18,Cc1cccc2nc(-c3ccc(-c4ccc(NC(=O)Nc5ccc(Cl)cc5)cc4)cc3)[nH]c12,4
19,O=S(=O)(Nc1cccc(CCN2CCCCC2CCN2CCCC2)c1)c1ccc(-c2ccccc2)cc1 (stereo unspecified),14.5
20,O=S(=O)(NCCN1CCCC1)c1ccc(-c2cccc(CNCCc3cccs3)c2)cc1,9.52
21,COc1ccc(CNC(=O)c2cnc3c(O)cccc3c2Nc2cccc(NC(=O)c3ccc(F)cc3)c2)cc1,6.98
22,CCCCCc1ccc(NC(=O)Nc2ccc(Cn3ncc(N4CCCNCC4)c(Cl)c3=O)cc2)cc1,9.09
23,N#Cc1cc(C(=O)c2cc(Cl)ccc2O)cn(-c2cc(Cl)cc(Cl)c2)c1=O,17.4

row,SMILES,IFI [%]
1,Cn1ncc2ccc(Nc3nccc(-c4ccc5c(c4)c(N)nn5C)n3)cc21,17.8
2,O=C(c1cc(-c2cccs2)n[nH]1)N1CCN(S(=O)(=O)c2ccc(Br)cc2)CC1,0
3,Cc1ccccc1CCNC(=O)c1cnc(N2CCN(c3ccncc3)CC2)c(Cl)c1,20.8
4,COc1cccc(OC)c1CN1CCC(N(C)CCCCCCCCCN2CCC(OC(=O)Nc3ccccc3-c3ccccc3)CC2)CC1,17.3
5,COc1cc([N+](=O)[O-])ccc1NC(=O)c1cc(Cl)ccc1O,35.6
6,FC(F)(F)COc1ccc(CNCCCCCCNCc2ccc(OCC(F)(F)F)c3ccccc23)c2ccccc12,21
7,COc1ccc(NC(=O)c2ccc(-c3ccc(-c4cccnc4)cc3)c(C)c2)cc1OCCN(C)C,6.9
8,CC(C)Oc1cc2c(cc1NS(=O)(=O)c1ccc(-c3ccc(Cl)cc3)cc1)CCN(C)CC2,12.4
9,COc1ccc2ccccc2c1C=NN=c1cc(C)[nH]c2c(C)cccc12,1.48
10,CC(=O)Oc1c(Cl)c(C)nc(C)c1-c1ccc(Oc2ccc(OC(F)(F)F)cc2)cc1,6.35
11,COc1ccccc1NC(=O)c1cc(C(=O)c2cc(Cl)ccc2O)cn(-c2ccccc2OC)c1=O,0.97
12,Cc1ccc2nc(N/C(N)=N/C(=O)NC3CCCCC3)nc(C)c2c1,3.42
13,CC(=NNC(=N)N)c1ccc2c(c1)Cc1ccccc1-2,7.19
14,N#Cc1cccc(C(=O)Nc2cccc(-c3ccc(C(=O)Nc4cccnc4)cc3)c2)c1,7.46
15,N#Cc1ccc(N2CCN(Cc3ccc(-c4ccc(-c5nc6cc(C(F)(F)F)ccc6[nH]5)cc4)cc3)CC2)nc1,3.96
16,Nc1cc(/C=C/c2ccc([N+](=O)[O-])s2)nc2ccccc12,19.2
17,Cc1ccc(Nc2nc(C)cc(NC3CC3)n2)cc1,4.62
18,O=C(Nc1cccc(-c2cccc(-c3ccc(F)cc3)n2)c1)c1ccc([N+](=O)[O-])o1,19.1
19,CON=Cc1sc(CNCCCN=c2cc(O)c3ccccc3[nH]2)c(C)c1Br,6.52
20,CCOC(=O)c1ccc(NC(=O)N[C@H]2CCN(CCCCCNC(=O)/C=C/c3ccc(Cl)c(Cl)c3)C2)cc1,7.91
21,COc1ccc(Nc2nccc(-c3ccc4c(-c5ccsc5)cnc(N)c4c3)n2)cc1,2.13
22,Cc1ccc2[nH]c(-c3cc(-c4cccc(C#N)c4)cnc3N)nc2c1,7.14
23,Cc1[nH]c(C)c(-c2ccc(OCCCc3ccccn3)cc2)c(=O)c1Br,0

# — ChEMBL document CHEMBL1157539, “Thousands of chemical starting points for antimalarial lead identification” (Nature, 2010)
